Results: PubChem BioAssay (NCATS)
Inconclusive results are not listed. Values without a mark were called inactive. Calls of active or inactive are those of the source. The call rests on the fitted dose curve; in most records, active means well fitted inhibition curve with a large enough effect; inconclusive means small, poorly fitted or top-dose-only effect; inactive means flat fitted curve, though single readings scatter.

biological target: Calcium and integrin-binding protein 1 (Homo sapiens) (UniProt Q99828); assay: Primary qHTS for Identification of Calcium Integrin Binding Protein 1 (CIB1) Competitor (AID 1508620); conditions: CIB1-GST / FITC-alphaIIb peptide fluorescence polarization; series mostly up to 114 µM; activity change, negative = inhibition: at the top concentration;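 on activity change, negative = inhibition: GST tagged CIB1 binding a fluorescein labelled alphaIIb integrin peptide tracer; top concentration of the series differs between compounds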
Sequence (Q99828 whole entry, looked up): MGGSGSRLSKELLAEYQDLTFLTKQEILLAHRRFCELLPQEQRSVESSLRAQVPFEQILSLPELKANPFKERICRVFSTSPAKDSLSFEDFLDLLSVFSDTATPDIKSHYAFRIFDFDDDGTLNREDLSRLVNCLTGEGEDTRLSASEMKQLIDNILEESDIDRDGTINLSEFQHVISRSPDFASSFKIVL
Method in brief: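 CIB1-GST (1 uM final) and compound incubated 15 min at room temperature before adding FITC-alphaIIb peptide tracer (100 nM final). Competition for binding read by fluorescence polarization (ex 480, em 540) after another 15 min at room temperature.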
On the % scale 0 is the no-effect control and ±100 the full control effect; potency means the concentration at half of the fitted maximal effect.

| SMILES | activity change, negative = inhibition | Potency |
| --- | --- | --- |
| C/C=C(\C)C(=O)OC1C[C@@]2(COC(C)=O)O[C@H]2/C=C\[C@@]2(C)O[C@@H]2[C@H]2OC(=O)C(COC(C)=O)=C12 (stereo partly specified) | 8.92% [at 57.7 µM] |  |
| COc1ccc(C(=O)O[C@H]2C=COC=C3C=C4C(=O)N(C)C(=S)C(=O)N4[C@@H]32)cc1Oc1cc(C=O)ccc1O |  | 22.4 µM (active) |
| C1=Cc2ccccc2C(=C2CCN(CCCCc3nn[nH]n3)CC2)c2ccccc21 | -2.17% |  |
| Cc1cc(-c2nc(-c3ccc(OC(F)(F)F)cc3)no2)nn1Cc1ccnc(N2CCN(C3CC3)CC2)c1 | 2.08% |  |
| CC(=O)O[C@@H]1C[C@@]23C[C@@]24CC[C@H](O[C@@H]2OC[C@H](O)[C@H](O)[C@H]2O)C(C)(C)[C@@H]4CC[C@H]3[C@]2(C)[C@@H](O)C34O[C@H](C[C@@H](C)[C@@H]3[C@@]12C)[C@@H](C(C)(C)O)O4 | -3.06% |  |
| O=C(N[C@H]1CCC[C@H](CO)C1)C1CCN(c2nc3cc(Cl)c(-c4ccc(Cl)cc4)cc3o2)CC1 | 0.331% |  |
| CC(CCC1(O)OC2CC3C4CC=C5C[C@@H](O[C@@H]6O[C@H](CO)[C@@H](O[C@@H]7O[C@@H](C)[C@H](O)[C@@H](O)[C@H]7O)[C@H](O)[C@H]6O[C@@H]6O[C@@H](C)[C@H](O)[C@@H](O)[C@H]6O)CC[C@]5(C)C4CC[C@]3(C)[C@@]2(O)[C@@H]1C)CO[C@@H]1O[C@H](CO)[C@@H](O)[C@H](O)[C@H]1O (stereo partly specified) | -0.0505% [at 30.2 µM] |  |
| C=C1C(=O)O[C@@H]2C[C@@]3(C)C[C@@H](O)C[C@H](C)C3=C[C@H]12 | -0.0677% |  |
| C=C1CC[C@@H]2[C@](C)(CO)[C@H](O)CC[C@@]2(C)[C@@H]1C/C=C1/C(=O)OCC1OC(=O)/C(=C/CO)C(O)C[C@@H]1C(=C)CC[C@@H]2[C@](C)(CO)[C@H](O)CC[C@]21C (stereo partly specified) | 2.76% [at 30.2 µM] |  |
| Cn1c(=O)c(F)c(Nc2ccc(I)cc2F)c2c(=O)n(CC(O)CO)cnc21 (stereo unspecified) | 0.883% |  |
| CCCCCCOC(=O)/N=C(\N)c1ccc(NCc2nc3cc(C(=O)N(CCC(=O)OCC)c4ccccn4)ccc3n2C)cc1 | -3.98% |  |
| CC1(C)CC[C@]23CO[C@@]4(CCC5[C@@]6(C)CC[C@H](O[C@@H]7OC[C@H](O[C@@H]8O[C@H](CO)[C@@H](O)[C@H](O)[C@H]8O[C@@H]8OC[C@@H](O)[C@H](O)[C@H]8O)[C@H](O)[C@H]7O)[C@@](C)(CO)C6CC[C@@]5(C)[C@]4(C)CC2=O)[C@@H]3C1 (stereo partly specified) | 5.59% [at 30.2 µM] |  |
| CC(=O)O[C@@H]1CC[C@@]2(C)C(CC[C@]3(C)C2[C@H](O)C=C2[C@H]4[C@@H](C)[C@H](C)CC[C@]4(C)CC[C@]23C)[C@@]1(C)C(=O)O (stereo partly specified) | -10.1% [at 57.7 µM] |  |
| Cc1cc2c(cc1N1C(=O)c3cccc4c(CCCO)ccc(c34)C1=O)n(C)c(=O)n2C | -4.02% [at 30.2 µM] |  |
| COc1ccc(-c2ccccc2)cc1NS(=O)(=O)c1cc(Cl)cc(Cl)c1O | -15.8% [at 57.7 µM] |  |
| CC(C)C[C@H](C(=O)O)c1cc(-c2ccc(C(F)(F)F)cc2)cc(-c2ccc(C(F)(F)F)cc2)c1 | 6.58% |  |
| CO[C@@H]1[C@H](O)CCC2(CO2)[C@H]1[C@@]1(C)O[C@@H]1CC=C(C)C (stereo partly specified) | 5.72% |  |
| CC(=O)O[C@H]1C[C@@](O)(C(C)C)[C@@H]2[C@@H](OC(=O)c3ccc(O)cc3)CC(C)=CC[C@@]12C | -5% [at 57.7 µM] |  |
| CN(C)CC#CCCC(=O)C(O)(c1ccccc1)C1CCC1 (stereo unspecified) | 4.4% |  |
| CC(=O)CC(=O)Nc1ccc(Cl)c(C(F)(F)F)c1 | 3.66% |  |
| CC/C(C)=C/C(=O)OC1C(OC2(C)CCC3C(C4C(C)CCC42)C3(C)C)OC(C)C(O)C1O (stereo unspecified) | -10.4% [at 57.7 µM] |  |
| CC1(C)CCC2(C(=O)OC3OC(COC4OC(CO)C(O)C(O)C4O)C(O)C(O)C3O)CCC3(C)C(=CCC4C5(C)CCC(OC6OCC(O)C(O)C6O)C(C)(C)C5CCC43C)C2C1O (stereo unspecified) | 2.9% [at 30.2 µM] |  |
| C/C=C/[C@@H]1C=C[C@@H]2C[C@H](C)CC[C@H]2[C@]1(C)/C(O)=C1/C(=O)[C@@H](CO)N(C)C1=O | 4.55% [at 57.7 µM] |  |
| O=[N+]([O-])c1ccc(Oc2ccc3c(c2)CCC(c2ccccc2)O3)nc1 (stereo unspecified) | 2.27% |  |
| Cc1c(F)ccc(C(=O)Nc2cc([N+](=O)[O-])ccc2N2CCN(C)CC2)c1Cl | -4.53% |  |
| CC1(C)CC[C@]23CO[C@@]4(CCC5[C@@]6(C)CC[C@H](O[C@@H]7OC[C@H](O[C@@H]8O[C@H](CO)[C@@H](O)[C@H](O)[C@H]8O[C@@H]8OC[C@@H](O)[C@H](O)[C@H]8O)[C@H](O)[C@H]7O[C@@H]7O[C@H](CO)[C@@H](O)[C@H](O)[C@H]7O)[C@@](C)(CO)C6CC[C@@]5(C)[C@]4(C)C[C@H]2O)[C@@H]3C1 (stereo partly specified) | 2.42% [at 30.2 µM] |  |
